Drawing on PubChem BioAssay (NCATS), this text covers activity change, positive = activation, Potency and activity, negative = inhibition for 27 compounds.

The structures appear in SMILES notation. Inconclusive results are not listed. More than one record can exist for a structure, and the calls need not agree. The source made the active and inactive calls. Unless noted, calls follow the shape of the dose curve; as a rule, active = well fitted curve in the direction sought with a large enough effect; inconclusive = small, poorly fitted or top-dose-only effect, or another doubt; inactive = no such curve, though single readings can be large; an effect the other way counts as inactive or inconclusive.

Experiment [1] has as its target Cytochrome P450 3A4 (Homo sapiens) (UniProt P08684). As to the kind of experiment: qHTS Assay for Activators of Cytochrome P450 3A4 (AID 885). Also: nearly all actives have a fitted effect of over 65% in size. The conditions noted are these: recombinant CYP3A4, Luciferin-PPXE luminescence, 60 min; series mostly up to 57.1 µM. Summed up:
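Activators are scored by enhanced luminescence from CYP3A4 conversion of luciferin-PPXE (25uM, equal to KM) to luciferin, after 60 min at RT with an NADPH-regenerating system.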
Background: qHTS replaces the single test concentration by a dilution series.

Experiment [2] in a line: qHTS for Inhibitors of Plasmodium falciparum (DD2) proliferation (AID 504314). Also: potency is read from the fitted curve at half-maximal effect.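 As to activity, negative = inhibition: parasite DNA measured by SYBR Green fluorescence after red cell lysis; plate controls were DMSO vehicle for no effect and artemisinin wells for full effect.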 The conditions noted are these: P. falciparum Dd2 in erythrocytes, SYBR Green growth, 72 h; series mostly up to 6.11 µM. The method in brief: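 SYBR Green DNA-fluorescence growth assay: infected RBCs at 0.3% parasitemia, 2.5% hematocrit, 72 h compound exposure, 37C, 5% CO2; overnight lysis with dye at RT; normalized to 0.29 uM artemisinin and vehicle.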

A short description of experiment [3]: qHTS for Inhibitors of Plasmodium falciparum (GB4) proliferation (AID 504315). Also: nearly all actives have a fitted effect of over 50% in size. Also: potency is read from the fitted curve at half-maximal effect. The following applies: P. falciparum GB4 in erythrocytes, SYBR Green DNA, 72 h; series mostly up to 6.7 µM. Summed up: (§1)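 Parasite growth measured as SYBR Green DNA fluorescence (ex 485, em 535 nm) after overnight lysis following 72 h culture at 37 °C, 0.3% parasitemia, 2.5% hematocrit. Values normalized against DMSO and 0.29 uM artemisinin controls, with plate-stack correction.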

A short description of experiment [4]: qHTS for Inhibitors of Plasmodium falciparum (7G8) proliferation (AID 504316). Also: nearly all actives have a fitted effect of over 65% in size. Also: potency is read from the fitted curve at half-maximal effect. The conditions noted are these: P. falciparum 7G8 in erythrocytes, SYBR Green DNA, 72 h; series mostly up to 6.7 µM. Summed up:
as §1

The nature of experiment [5]: qHTS for Inhibitors of Plasmodium falciparum (CP250) proliferation (AID 504320).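 Also: plate controls were DMSO vehicle for no effect and 0.29 µM artemisinin control for full effect.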 The conditions noted are these: P. falciparum CP250 in erythrocytes, SYBR Green DNA, 72 h; series mostly up to 6.7 µM. The method in brief:
as §1

Experiment [6] has as its target Atrial natriuretic peptide receptor 1 (Homo sapiens) (UniProt P16066). As to the kind of experiment: Natriuretic polypeptide receptor (hNpr1) antagonism - Pilot CMLD screen (AID 1347052; calls by dose curve;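 also: cGMP level read as GloSensor luciferase luminescence after agonist stimulation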; also: potency is read from the fitted curve at half-maximal effect). The following applies: HEK293 hNpr1 GloSensor cGMP luminescence, ANP-stimulated; series mostly up to 9.22 µM.
Experiment [7] in a line: qHTS for Inhibitors of Plasmodium falciparum (HB3) proliferation (AID 504318). Also: nearly all actives have a fitted effect of over 60% in size. Also: potency is read from the fitted curve at half-maximal effect. The following applies: P. falciparum HB3 in erythrocytes, SYBR Green DNA, 72 h; series mostly up to 7.21 µM. Summed up:
as §1

Atrial natriuretic peptide receptor 1 (Homo sapiens), sequence (P16066 whole entry, looked up): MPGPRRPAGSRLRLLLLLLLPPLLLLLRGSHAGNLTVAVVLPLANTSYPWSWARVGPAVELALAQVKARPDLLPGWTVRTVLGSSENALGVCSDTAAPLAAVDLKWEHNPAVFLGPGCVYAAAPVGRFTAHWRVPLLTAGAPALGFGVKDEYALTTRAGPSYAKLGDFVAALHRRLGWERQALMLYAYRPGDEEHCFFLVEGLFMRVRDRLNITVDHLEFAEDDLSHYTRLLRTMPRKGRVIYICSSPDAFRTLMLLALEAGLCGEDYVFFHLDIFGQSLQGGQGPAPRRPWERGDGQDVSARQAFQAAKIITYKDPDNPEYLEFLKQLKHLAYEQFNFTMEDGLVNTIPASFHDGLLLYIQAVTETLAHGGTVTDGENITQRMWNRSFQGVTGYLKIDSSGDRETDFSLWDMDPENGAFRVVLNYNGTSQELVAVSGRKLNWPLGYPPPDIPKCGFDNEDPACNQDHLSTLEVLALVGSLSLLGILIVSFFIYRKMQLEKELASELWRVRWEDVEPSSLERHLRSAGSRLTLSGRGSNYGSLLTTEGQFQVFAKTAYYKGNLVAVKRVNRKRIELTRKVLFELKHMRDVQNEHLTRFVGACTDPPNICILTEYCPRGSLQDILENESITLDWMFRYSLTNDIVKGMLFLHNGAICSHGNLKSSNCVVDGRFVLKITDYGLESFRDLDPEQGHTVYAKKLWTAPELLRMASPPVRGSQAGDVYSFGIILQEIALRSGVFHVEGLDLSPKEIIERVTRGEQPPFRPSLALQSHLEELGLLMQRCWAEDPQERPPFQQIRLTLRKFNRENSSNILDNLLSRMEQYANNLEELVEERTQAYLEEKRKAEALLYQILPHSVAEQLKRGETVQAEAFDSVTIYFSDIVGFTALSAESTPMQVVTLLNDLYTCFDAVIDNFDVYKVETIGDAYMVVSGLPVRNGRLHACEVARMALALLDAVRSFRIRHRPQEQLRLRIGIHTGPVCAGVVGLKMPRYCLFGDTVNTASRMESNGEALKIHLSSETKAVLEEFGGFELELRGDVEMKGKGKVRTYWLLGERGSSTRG
Cytochrome P450 3A4 (Homo sapiens), sequence (P08684 whole entry, looked up): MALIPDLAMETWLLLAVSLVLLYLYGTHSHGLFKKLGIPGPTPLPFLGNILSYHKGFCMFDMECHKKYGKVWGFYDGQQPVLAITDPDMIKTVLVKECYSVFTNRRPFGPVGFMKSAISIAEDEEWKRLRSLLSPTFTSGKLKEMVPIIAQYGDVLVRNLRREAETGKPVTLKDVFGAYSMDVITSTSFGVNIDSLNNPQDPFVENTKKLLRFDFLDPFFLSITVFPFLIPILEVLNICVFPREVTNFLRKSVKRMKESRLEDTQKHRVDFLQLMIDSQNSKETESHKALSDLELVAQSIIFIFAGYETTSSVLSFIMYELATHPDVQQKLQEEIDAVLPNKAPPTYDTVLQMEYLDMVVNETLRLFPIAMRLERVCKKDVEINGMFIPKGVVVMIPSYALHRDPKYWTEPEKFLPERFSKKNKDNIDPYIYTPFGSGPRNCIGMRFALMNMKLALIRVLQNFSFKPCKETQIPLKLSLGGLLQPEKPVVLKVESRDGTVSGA

Consider `C[C@H]1COC(=O)[C@H](Cc2ccccc2)NC(=O)[C@@H](C)COC(=O)[C@H](Cc2ccccc2)NC1=O`, for which, in experiment [1], the activity change, positive = activation is -42.5% [at 11.4 µM] (inactive). In addition, the Potency entry in experiment [2], in experiment [3], in experiment [4], in experiment [5] and in experiment [6] was “inactive” throughout.
Regarding `C#CCN1C(=O)C2(CC(C)=C[C@@H](C)O2)c2c(Br)cccc21` (stereo partly specified), the Potency result in experiment [2], in experiment [3], in experiment [4], in experiment [5] and in experiment [6] was “inactive” each time.
As for `CC(C)[C@@H](OCc1ccccc1)[C@H](C)C=NO[C@H](C)c1cn([C@H](CO)Cc2ccccc2)nn1`, the Potency entry in experiment [2], in experiment [3], in experiment [4], in experiment [5] and in experiment [6] was “inactive” each time.
For `COC(=O)C(C(=O)OC)C1c2ccccc2C=C(C2CC2)N1C(=O)OC` (stereo unspecified), the Potency entry in experiment [2], in experiment [3], in experiment [4] and in experiment [5] was “inactive” each time. Also, the Potency in experiment [6] is 531 nM (active) and inactive.
As for `CC(CCN1CCCCc2nc(C)c(C)cc21)=NOC[C@@H](O)[C@H]1O[C@@H]2OC(C)(C)O[C@H]2[C@@H]1O`, the Potency entry in experiment [2], in experiment [3], in experiment [4], in experiment [5] and in experiment [6] was “inactive” each time.
In the case of `COc1cc2c(cc1OC)[C@@H]1O[C@](c3ccsc3)(C2)Oc2cc(-c3ccccc3)oc(=O)c21`, the Potency result in experiment [2], in experiment [3], in experiment [5] and in experiment [6] was “inactive” throughout. In experiment [4], the Potency is 1.9 µM (active) and inactive.
`COC(=O)CCCC1=CC2=C(c3ccccc3)C(=O)C(C)(OC(=O)C3CCCC3)C(=O)C2=CN1Cc1ccc2c(c1)OCO2` (stereo unspecified): in experiment [2], the activity, negative = inhibition is -1.06% [at 1.12 µM] (inactive). The Potency entry in experiment [3], in experiment [4], in experiment [5] and in experiment [6] was “inactive” throughout.
As to `C=CCN1C(=O)[C@@]2(CC(C)=C[C@@H](COc3ccccc3)O2)c2ccccc21`, the Potency entry in experiment [2], in experiment [3], in experiment [7] and in experiment [6] was “inactive” throughout.
For the compound `C#CCCCON=C1C[C@@H](O)[C@H](O)[C@H]2[C@@H]3C(=O)N(C4CCCCC4)C(=O)[C@@H]3CC[C@H]12`, the Potency result in experiment [2], in experiment [3], in experiment [4], in experiment [5] and in experiment [6] was “inactive” each time.
For the compound `CC(C)OC(=O)[C@H]1O[C@H](CCCCOCc2ccccc2)[C@@H](C)[C@H]2O[C@H]21`, the Potency result in experiment [2], in experiment [3], in experiment [4], in experiment [5] and in experiment [6] was “inactive” in each case.
`COc1ccc(COC(=O)NN=C2C[C@@H](O)[C@@H](O)[C@@H]3[C@H]4C(=O)N(C[C@@H]5CCCO5)C(=O)[C@@H]4CC[C@@H]23)cc1`: the Potency entry in experiment [2], in experiment [3], in experiment [4], in experiment [5] and in experiment [6] was “inactive” in each case.
On to `C=CC1=C2C=C(C3CC3)N(C3CCCCC3)C=C2C(=O)C(C)(OC(=O)c2ccco2)C1=O` (stereo unspecified), for which the activity, negative = inhibition in experiment [2] is 1.92% [at 1.12 µM] (inactive). The Potency entry in experiment [3], in experiment [4], in experiment [5] and in experiment [6] was “inactive” in each case.
On to `COC(=O)N[C@H](C(C(=O)OC)=C(C)NCc1ccccc1)c1ccc(Cl)cc1`, for which the Potency result in experiment [2], in experiment [3], in experiment [4], in experiment [5] and in experiment [6] was “inactive” throughout.
For `COC(=O)CCCC1=CC2=C(c3ccccc3)C(=O)C(C)(OC(=O)C3CCCC3)C(=O)C2=CN1Cc1ccc(OC)cc1` (stereo unspecified), the activity, negative = inhibition in experiment [2] was 1.81% [at 1.12 µM] (inactive). In addition, the Potency result in experiment [3], in experiment [4], in experiment [5] and in experiment [6] was “inactive” in each case.
On to `C=CC1(O)C(OC)=CC2C(=O)C1C(c1ccccc1)C2C` (stereo unspecified), for which the Potency entry in experiment [2], in experiment [3], in experiment [4], in experiment [5] and in experiment [6] was “inactive” each time.
Regarding `C#CCCCON=C1C[C@@H](O)[C@H](O)[C@H]2[C@@H]3C(=O)N(C4CCCCC4)C(=O)[C@@H]3CC[C@@H]12`, the Potency result in experiment [2], in experiment [3], in experiment [7] and in experiment [6] was “inactive” in each case.
Turning to `CC(C)=CCN1C(=O)[C@]2(O[C@H](COc3ccccc3)CC3=CCCC32)c2c(Br)cccc21` (stereo partly specified), the Potency in experiment [2] is 3780 nM (active); in experiment [3], 1.9 µM (active); in experiment [7], 1900 nM (active). The Potency entry in experiment [6] was “inactive”.
Consider `COC(=O)C(=Cc1cc(Br)c(OC)c(Br)c1)C(=O)OC`, for which the Potency entry in experiment [2], in experiment [3], in experiment [4], in experiment [5] and in experiment [6] was “inactive” in each case.
`COc1cc2c(c(OC)c1OC)C1(c3ccccc3)CCCCCC1[C@@H]2NC(=O)C(F)(F)F` (stereo partly specified): the Potency result in experiment [2], in experiment [3], in experiment [4], in experiment [5] and in experiment [6] was “inactive” throughout.
As to `O=c1oc2ccccc2c2c1[C@H]1O[C@](c3ccsc3)(Cc3c1ccc1ccccc31)O2`, the Potency entry in experiment [2], in experiment [3], in experiment [4], in experiment [5] and in experiment [6] was “inactive” each time.
Turning to `COc1cc2c(cc1OC)[C@@H]1O[C@](CCCCN3C(=O)c4ccccc4C3=O)(C2)Oc2c1c(=O)oc1ccccc21`, the Potency is 1500 nM (active) in experiment [2], 1.69 µM (active) in experiment [3] and 2390 nM (active) in experiment [7]. In addition, the Potency result in experiment [6] was “inactive”.
The corresponding values for `CC#CCC1(C(=O)OC)C(=O)NC[C@H]1c1ccccc1` (stereo partly specified) are “inactive”, “inactive”, “inactive” and “inactive”.
Turning to `C[C@H]1Cc2c(-c3ccccc3)nc3c(c2CO1)CN(S(=O)(=O)c1ccc2c(c1)OCCN2C)CC3`, in experiment [2], the activity, negative = inhibition was 0.591% [at 1.12 µM] (inactive). The Potency entry in experiment [3], in experiment [4], in experiment [5] and in experiment [6] was “inactive” each time.
For `COCCN1C(=O)CC[C@@]23C1=NC(C(=O)OC)=C(C(=O)OC)[C@@H]2N(Cc1ccccc1)c1ccccc13`, the Potency entry in experiment [2], in experiment [3], in experiment [4], in experiment [5] and in experiment [6] was “inactive” each time.
In the case of `COC(=O)C1=C(C)[C@H](O)[C@@H](C)[C@](C)(c2cc(OC)c(C)c(OC)c2COc2ccccc2)O1`, the Potency entry in experiment [2], in experiment [4], in experiment [5] and in experiment [6] was “inactive” each time. The Potency in experiment [3] was 2.13 µM (active) and inactive.
For the compound `COC(=O)CCC(=O)OC1(C)C(=O)C=C2C=C(C3CC3)N(Cc3ccc(OC)cc3)C=C2C1=O` (stereo unspecified), the Potency result in experiment [2], in experiment [3], in experiment [7], in experiment [5] and in experiment [6] was “inactive” each time.
On to `N#CCCCS(=O)(=O)c1nnnn1-c1ccccc1`, for which the Potency result in experiment [2], in experiment [3], in experiment [7], in experiment [5] and in experiment [6] was “inactive” throughout.
